The list is not random: actives were taken first. Their share in the collection is about 21%.
Pf growth 48h = inhibits P. falciparum growth in the first generation, 48 h; P. falciparum luciferase growth in erythrocytes, 48 h; Potency, µM (doses to about 28.7 µM), usual class: inhibitors; actives 5.9% (n = 310,000); AID 504832
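Read-out is firefly luciferase luminescence from an integrated reporter in P. falciparum, so falling signal marks reduced parasite growth. Infected erythrocytes were at 2% hematocrit and 0.1% parasitemia (final) in Albumax-supplemented RPMI 1640.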
Sm TGR inh = blocks Schistosoma mansoni thioredoxin glutathione reductase. Q962Y6. purified TGR, DTNB reduction, TNB absorbance 405 nm. Potency, µM (series often up to 114 µM), usual class: inhibitors. actives 3% (n = 360,000); note: nearly all actives have a fitted effect of over 60% in size
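Kinetic colorimetric format: TGR-catalysed, NADPH-driven DTNB reduction monitored via TNB absorbance. Enzyme dispensed at 20 nM; compound exposure 15 min at room temperature before reaction start.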
Shiga inhibitor = blocks Shiga toxin action in Vero cells; actives 9.2% (n = 290,000); inhibition, % at 38.7 µM; Vero cells, Shiga toxin protein synthesis inhibition reporter; in the data active = inhibition mostly above about 28%, no sharp cut-off; inactive = mostly below about 43%
CHX counter-1 = counter-screen hit for Shiga toxin inhibitors, cycloheximide; AID 2314; actives 12% (n = 300,000); max response, %; cell reporter, cycloheximide protein synthesis inhibition counterscreen; in the data active = max response mostly above about 13%, no sharp cut-off; inactive = mostly below about 14%; note: read at 38.3 µM for the half of the compounds with a filed dose
Pf growth 96h = P. falciparum growth inhibition at 96 hour, primary screen for plastid delayed-death inhibitors | Potency, µM (highest dose often 28.7 µM), most hits filed as inhibitors | actives 6.9% (n = 320,000) | P. falciparum luciferase reporter growth, 96 h | AID 504834
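Readout is luminescence from an integrated firefly luciferase in P. falciparum. Red cells, 2% hematocrit and 0.05% parasitemia final, were cultured with compound through two parasite generations (96 hours) at 37 C, 5% CO2.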
NS1 inh = influenza NS1 inhibition; actives 0.4% (n = 270,000); AID 2326; Potency, µM (highest dose often 46.1 µM); calls by dose curve; note: actives are rising curves; nearly all actives have a fitted effect of over 50% in size
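Read-out: OD600 growth recovery of NS1-expressing budding yeast. Cells grown overnight at 30C in -URA glucose medium, washed, resuspended and diluted 1:100 in 2% galactose assay medium, pH 6.0. Same strain lacking NS1 served as positive control.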
CHX counter-2 = affects protein synthesis reporter in cycloheximide counter-screen; Potency, µM (series often up to 38.3 µM), usual class: activators; actives 3% (n = 510); AID 2318; Cycloheximide counterscreen, protein synthesis reporter, Shiga toxin assay; shares compounds with Shiga inhibitor; calls by dose curve
A number is an active result; 0 = inactive; ? = inconclusive; - = no result shown; [ ] = another dose, or the depositor's remark. Unless noted, calls come from the whole dose curve; as a rule, active = well fitted curve in the direction sought with a large enough effect; inconclusive = small, poorly fitted or top-dose-only effect, or another doubt; inactive = no such curve, though single readings can be large; an effect the other way counts as inactive or inconclusive.

SMILES	Pf growth 48h	Sm TGR inh	Shiga inhibitor	CHX counter-1	Pf growth 96h	NS1 inh	CHX counter-2
COc1cccc(Nc2nnc(-c3cc4ccc(O)cc4oc3=O)s2)c1	-	0	-	-	-	-	-
NS(=O)(=O)c1cc(C(=O)NCC2CCCCC2)ccc1Cl	?	0	56	0	?	0	0
CCOC(=O)c1cc2sccc2n1CCCN1C(=O)c2ccccc2C1=O	0	0	110	0	0	0	0
COc1ccc(N2CCN(Cc3nc4c(c(=O)[nH]c(=O)n4C)n3CC(C)=O)CC2)cc1	0	0	30	0	0	0	0
CCOC(=O)Cn1c(=O)oc2cc(S(=O)(=O)NCc3ccc(F)cc3)ccc21	-	0	-	-	-	-	-
Cc1ccc(-c2c(C(=O)N/N=C/c3ccsc3)nnn2-c2nonc2N)cc1	?	0	0	0	?	0	-
O=C(NCCN1C(=O)S/C(=C\c2ccc(Cl)cc2)C1=O)c1ccc(F)c(S(=O)(=O)N2CCOCC2)c1	0	0	33	0	?	0	?
CCSc1nnc(NC(=O)[C@@H](NC(=O)c2ccc(C(C)(C)C)cc2)C(C)C)s1	?	0	34	0	?	0	0
COC(=O)COc1ccc(S(=O)(=O)NCc2ccc3c(c2)OCO3)cc1	?	0	-	0	0	0	-
COc1ccc(CNC(=O)Cn2c(=O)oc3cc(S(=O)(=O)N4CCCCCC4)ccc32)cc1	-	0	-	-	-	-	-
CCc1cc2c(-c3ccccc3)cc(=O)oc2cc1OCC(=O)NCC1CCC(C(=O)O)CC1 (centres undefined)	0	0	0	0	?	0	-
CCOC(=O)C1(C)NC(c2ccccc2F)C2C(=O)N(c3cccc(C(C)=O)c3)C(=O)C21 (centres undefined)	0	0	0	0	0[5.75 µM]	0	-
Oc1ccc(C2C[C@H]3CC[C@@H]2C3)cc1O (some centres undefined)	0	1µM	34	0	0	0	0
CCOC(=O)c1cc2ccc3ccccc3c2oc1=O	0	0	0	0	0	0	-
Cc1cccc(NC(=O)CSc2nnc3[nH]c(=O)cc(-c4ccccc4)n23)c1C	-	0	-	-	-	-	-
O=C(O)c1ccccc1C(=O)Nc1ccc(-n2nccc2C(F)(F)F)cc1	0	0	31	0	0	0	0
CCOC(=O)/C(C(=O)Nc1ccc(Br)cc1)=C1/NC(C)(C)Cc2ccccc21	?	0	45	0	?	0	?
O=C(NCC(=O)N1CCCC(C(F)(F)F)C1)c1ccc(Oc2ccccc2)cc1 (centres undefined)	0	0	21	0	?	?	0
COc1ccc(-c2cn3c(C)c(C(=O)NC(C)C)sc3n2)cc1	0	0	53	0	0	0	0
Cc1ccc(NC(=O)CSc2nccn2Cc2ccco2)cc1Cl	-	0	-	-	-	-	-
CC(=O)c1ccc(N2CCN(S(=O)(=O)c3ccc4c(c3)CC(C)N4C(C)=O)CC2)cc1 (centres undefined)	?	0	34	0	?	0	0
Cc1ccc(N(CC(=O)N2CCN(c3cc(C)ccc3C)CC2)S(=O)(=O)c2c(C)nn(C)c2C)cc1	-	0	-	-	-	-	-
O=C(CSCc1ccc(Cl)cc1)N1CCOCC1	0	0	66	0	0	0	0
CCc1cc(C(=O)N2CCCC(C(=O)c3cccc(OC(C)C)c3)C2)n(C)n1 (centres undefined)	0	0	0	0	?	0	-
CC(=O)c1ccc(-c2cccc([C@H]3[C@@H]4C=CC[C@@H](C)[C@@H]4C(=O)N3Cc3ccccc3)c2)cc1	-	-	36	0	-	-	0
SMILES	Pf growth 48h	Sm TGR inh	Shiga inhibitor	CHX counter-1	Pf growth 96h	NS1 inh	CHX counter-2
COc1cccc(-c2csc(N3CCN(C(=O)Nc4ccc(F)cc4)CC3)n2)c1	?	0	34	0	0	?	0
CC(=O)Nc1ccc(Br)c2ccccc12	0	0	0	0	?	0	-
CCOC(=O)c1c(NC(=O)c2cc(=O)c3ccc(C)cc3o2)sc(C)c1C	-	0	-	-	-	-	-
COc1cc(C(=O)N=C2SC3CS(=O)(=O)CC3N2c2ccccc2)cc(OC)c1OC (centres undefined)	0	0	0	0	0	0	-
COCCCNC(=O)c1cn(C)c(=O)c2c1c1ccccc1n2C	0	0	33	0	0	0	0
Cc1cc(C)c2c(CC(=O)Nc3ccc(S(=O)(=O)Nc4ncccn4)cc3)coc2c1	-	0	-	-	-	-	-
O=C(O)C1CCCCC1C(=O)Nc1ccc(-c2ccccc2)cc1 (centres undefined)	0	-	53	0	0	0	0
COC(=O)c1ccc(-c2noc(CN(C)Cc3ccncc3C)n2)cc1	0	0	40	0	0	0	0
CCCc1cc(=O)n(-c2nc3ccccc3s2)[nH]1	0	0	0	0	0	0	-
COc1ccc(NC(=O)CN2CCN(c3nc(-c4ccc(F)cc4)cs3)CC2)c(OC)c1	0	0	36	0	0	0	0
Cc1ccccc1N1CCN(S(=O)(=O)CC23CCC(CC2=O)C3(C)C)CC1 (centres undefined)	?	0	0	0	?	0	-
CC(C)CC1=C/C(=C/c2ccc(-c3ccccc3)o2)C(=O)O1	?	13µM	40	0	?	0	0
Cc1csc(SCC(=O)Nc2ncc(Cl)c(C)c2Cl)n1	0	0	21	0	0	0	0
O=C(COC(=O)c1ccc(O)cc1)c1ccc2c(c1)OCCO2	?	0	-	-	?	-	-
COc1ccc(CNC(=O)C(OC(=O)c2ccco2)c2ccccc2F)cc1 (centres undefined)	0	0	40	0	0	0	0
COc1cc(Cl)c(S(=O)(=O)NCc2cccnc2)cc1Cl	0	0	0	0	0	0	-
Cc1ccc(C(C(=O)NCc2ccco2)N(C(=O)Cn2nnc3ccccc32)c2ccccc2)o1 (centres undefined)	?	50µM	64	0	0	0	0
COc1ccccc1Nc1cc(C(=O)N2CCc3ccccc3C2)c2ccccc2n1	?	0	30	0	?	-	0
CC(C)(C)C(Cn1ccnc1)NC(=O)c1ccc2nc(C3CC3)oc2c1 (centres undefined)	?	0	0	0	?	0	-
CN(C)S(=O)(=O)N1CCC(n2cnc3cccnc32)CC1	-	0	-	-	-	-	-
C=C1CCC(O)C/C1=C/C=C1\CCC[C@]2(C)[C@@H]([C@H](C)CCCC(C)C)CC[C@@H]12 (some centres undefined)	-	-	65	0	-	-	0
Cc1cc(C)cc(C(=O)NCC(=O)OCc2nc(N)nc(Nc3ccccc3C)n2)c1	0	0	-	-	0	-	-
CCc1ccccc1Nc1nc(N)nc(COC(=O)CCS(=O)(=O)c2ccccc2)n1	0	0	-	-	0	-	-

Source: PubChem
